Data reported in PubChem BioAssay AID1117361 (Southern Research Institute, 2015).
The whole screen tested about 3,600 compounds, of which about 900 (25%) were called active. The list is a sample of the results. Results with a measured potency or affinity are listed apart. Unmarked numbers belong to inactive results. How the calls were made is not given here.

molecular target: Protein Tat (Human immunodeficiency virus type 1 group M subtype B (isolate HXB2)) (UniProt P04608); experiment: inhibitors of Tat binding to TAR RNA, dose response, counter-screen for Vif-APOBEC3G degradation inhibitor project, biochemical, fluorescence polarization, FAM-labeled TAR RNA (AID 1117361); details: outcome: dose series up to 100 µM unless noted; series mostly up to 100 µM; inhibition: at the top concentration

SMILES	inhibition	outcome
CCC(=O)N1CCc2cc(S(=O)(=O)NCCC(=O)NC3CCCc4ccccc43)ccc21 (stereo not given)	12.2%	–
COc1ccc(N(C(=O)c2ccco2)S(=O)(=O)c2cc(Cl)c(Cl)cc2Cl)cc1	2.7%	–
O=C(O)CCC(=O)NNC(=O)CCC(=O)NCc1ccccc1	–	inactive
CC(c1ccccc1)N(C)CC(=O)NC(=O)NCCC1=CCCCC1 (stereo not given)	–	inactive
O=C(NCc1cccs1)c1ccc2c(c1)ncn2C1CCCC1	2.05%	–
Cc1cccc2c1N(CCCOc1ccc(C(C)(C)C)cc1)C(=O)C2=O	–	inactive
O=C(CSc1nc2cc(Cl)ccc2s1)N1CCN(C(=O)c2ccco2)CC1	8.78%	–
CCOC(=O)c1cc2sc(C)cc2n1CC(=O)N1CCN(C(=O)c2ccco2)CC1	7.43%	–
COc1ccccc1CN(C)C(=O)CN1CCN(C(=O)c2cccs2)CC1	3.3%	–
Cc1nn(-c2ccccc2)c(C)c1/C=N/NC(=O)c1cc(-c2ccccc2)n[nH]1	4.09%	–
COc1ccccc1NS(=O)(=O)c1cccc2cccnc12	4.05%	–
Cn1c(=O)cc(NCc2ccccc2)[nH]c1=O	4.05%	–
O=C(NCC1CCCO1)C1CCCN(Cc2cnn(-c3ccccc3)c2-n2cccc2)C1 (stereo not given)	5.41%	–
Cc1ccc2[nH]c(=O)c(CN(Cc3ccco3)C(=O)c3ccncc3)cc2c1	–	inactive
COc1ccc2nc3oc(C(=O)N4CCCCC4)cc3cc2c1	1.36%	–
Cc1ccc(NC(=O)COc2ccccc2C(=O)Nc2ccccc2)cc1Cl	7.5%	–
O=C(CCCCCCC(=O)NCc1ccccc1)NCc1ccccc1	8.35%	–
COc1cc(NC(=O)Cc2ccccc2)cc(OC)c1	4.77%	–
CC(C)Cn1c2c(c(O)c(C(=O)Nc3nccs3)c1=O)CCCC2	–	inactive
COc1ccc(-c2[nH]c3ccccc3c2SCCN)cc1	–	inactive
Cc1nnc(N2CCc3ccccc3C2)[nH]c1=O	8.87%	–
CCS(=O)(=O)N1CCC(C(=O)NCc2cccc(OC)c2)CC1	–	inactive

SMILES	inhibition	outcome
COc1cccc(CC(=O)Nc2nccs2)c1	0.68%	–
O=C(Cn1cnc2ccccc2c1=O)c1cccs1	4.09%	–
CN(C)c1nc(N)nc(CSc2ncc(Cl)cc2Cl)n1	–	inactive
Cc1ccccc1CCNC(=O)c1ccc(Cl)c(S(=O)(=O)N2CC(C)OC(C)C2)c1 (stereo not given)	–	inactive
COc1ccccc1-n1cnc2cc(NCc3cccs3)ccc21	2.7%	–
COc1ccc(S(=O)(=O)N2CCCCCC2)cc1C(=O)OCC(=O)NC(N)=O	1.35%	–
CSc1nc2ccc3nc(NC(=O)c4cccs4)sc3c2s1	15.5%	–
Cn1c(NC(=O)c2cccs2)cc(=O)n(C)c1=O	–	inactive
CCCCCCn1c(SCC(=O)c2c(N)n(C)c(=O)n(C)c2=O)nc2ccccc21	4.05%	–
COc1cccc(C(=O)CSc2nc3ccccc3n2CC(=O)N2CCOCC2)c1	–	inactive
CN(CC(=O)NCCc1ccccc1)S(=O)(=O)c1cccs1	6.76%	–
O=C1CCCC2=C1C(c1ccco1)Nc1ccc3ccccc3c12 (stereo not given)	1.67%	–
COc1ccc(C2CC(=O)N3CN(c4ccc(C)c(Cl)c4)CSC3=C2C#N)cc1 (stereo not given)	22.3%	–
COc1ccc(Br)cc1C1CC(=O)N2CN(Cc3ccccc3)CSC2=C1C#N (stereo not given)	16.2%	–
CCOC(=O)CCN(Cc1sccc1C)S(=O)(=O)c1ccc(F)cc1	10.8%	–
Cc1ccnc(NC(=O)c2ccc(Cl)c(S(=O)(=O)N3CCCC3)c2)c1	–	inactive
COc1ccc(NC(=O)Cn2c(=O)sc3ccccc32)cc1	–	inactive
COc1ccc(Cc2nnc(NC(=O)CSc3ccccc3)s2)cc1	–	inactive
C[C@@H]1CCCCO[C@H](CN(C)C(=O)c2ccccc2)[C@@H](C)CN([C@H](C)CO)C(=O)c2cc(NC(=O)NC3CCCCC3)ccc2O1	3.01%	–
Cc1cccc(NC(=O)Cn2c(=O)n(Cc3ccco3)c(=N)c3c4c(sc32)COC(C)(C)C4)c1	–	inactive
CCOc1ccc(-n2c(=O)c3c(C)c(C)sc3n(CC(=O)NCc3ccco3)c2=O)cc1	8.87%	–
CCOC(=O)c1cc([N+](=O)[O-])cc([N+](=O)[O-])c1Sc1ncnc2nc[nH]c12	–	inactive

SMILES	inhibition	outcome
CCCCn1c(N)c(N(CCC(C)C)C(=O)C2=NN(c3cc(C)ccc3C)C(=O)CC2)c(=O)[nH]c1=O	2.34%	–
CC(=O)N(C1=C(Cl)C(=O)c2ccccc2C1=O)c1ccc(C(=O)O)cc1	–	inactive
CCC(C(=O)OCC(=O)Nc1ccc(SC(F)F)cc1)c1ccccc1 (stereo not given)	15.7%	–
CC(C)CC(c1nnnn1C1CCCCC1)N1CCN(c2ncccn2)CC1 (stereo not given)	2.05%	–
Cc1ccc(C(c2nnnn2CC2CCCO2)N2CCN(C)CC2)cc1 (stereo not given)	–	inactive
CCC(=O)Nc1cc(C(=O)OCC(=O)c2ccccc2Cl)ccc1C	2.03%	–
O=C(NCc1ccc(Cl)cc1)c1ccccc1Oc1ccccc1	3.38%	–
COC(Cc1nnc(SC)n1-c1ccc(Cl)cc1)OC	–	inactive
O=C(O)c1ccc(-n2c(-c3cc(-c4ccco4)[nH]n3)n[nH]c2=S)cc1	8.78%	–
CCOC(=O)CSc1nc2c(sc(=S)n2-c2ccccc2OC)c(=O)n1Cc1ccco1	21.8%	–
CCCn1c(Sc2nc3c(c(=O)[nH]c(=O)n3C)n2CCC)nc2c1c(=O)[nH]c(=O)n2C	–	inactive
CCC(C)n1cnc2c(c1=O)c1nc3ccccc3nc1n2-c1ccc2c(c1)OCCO2 (stereo not given)	4.05%	–
CCCn1nnnc1-c1cccc(Cl)c1	2.03%	–
COc1ccc(C(=O)CSc2nnc3n2CCCN3C(=O)Nc2ccccc2)cc1	–	inactive
CN(C)c1nc(N)nc(CSc2nc3c(c(=O)n(C)c(=O)n3C)n2Cc2ccccc2F)n1	23.1%	–
CC(=O)Nc1ccc(OCC(O)CNC2CCCC2)cc1 (stereo not given)	–	inactive
CC(=O)c1ccc(N2C(=NC(=O)C3CCCO3)SC3CS(=O)(=O)CC32)cc1 (stereo not given)	3.01%	–
O=C(c1cc2ccccc2oc1=O)N1CCN(c2ccc(N3CCOCC3)nn2)CC1	–	inactive
COc1ccccc1C1NC(c2ccccc2OC)C(C)C(=O)C1C (stereo not given)	8.11%	–
O=C(c1cccnc1NCc1ccc(F)cc1)N1CCOCC1	4.05%	–
CCOc1ccc(C2NC(=O)C(C#N)=C(S)N2c2ccc(OC)cc2)cc1OC (stereo not given)	2.73%	–
CC1(CCc2ccc3c(c2)OCO3)NC(=O)c2ccccc2N1 (stereo not given)	–	inactive

SMILES	inhibition	outcome
O=C(COc1ccccc1C(=O)O)Nc1ccc(SC(F)F)cc1	–	inactive
CCOC(=O)c1c(NC(=O)c2cccs2)sc(C)c1C	10.7% [at 50 µM]	–
CCCc1cc(=O)[nH]c(SCC(=O)Nc2cc3c(cc2C(C)=O)OCO3)n1	2.05%	–
Cc1cc(NC(=O)CCC(=O)N(CCC(C)C)C(C(=O)NC2CCCC2)c2cccnc2)no1 (stereo not given)	–	inactive
COc1ccc2c3c(c(=O)oc2c1OCC(=O)C(C)(C)C)CCCC3	–	inactive
Cc1cc(C)c2nc(N3CCCN(C(=O)c4cnccn4)CC3)c(C#N)cc2c1	26.6%	–
NS(=O)(=O)c1cccc(NS(=O)(=O)c2ccc(/C=C/C(=O)OCC(=O)c3ccccc3)cc2)c1	–	inactive
Cc1ccc(-n2nnnc2SCc2ccccn2)cc1C	4.73%	–
Cc1cc(SCC2=NNC(=O)C2)c(Cl)cc1Cl	2.47%	–
Cc1cccc(NC(=O)CC2NC3CCCCC3NC2=O)c1 (stereo not given)	–	inactive
CCC(=O)N1CCN(c2ccccc2NC(=O)c2cccc(C)c2)CC1	3.41%	–
O=C(CN1C(=O)CSC1=O)Nc1ccccc1N1CCOCC1	4.73%	–
O=C(/C=C/c1ccco1)NC(=S)Nc1ccc(C(=O)O)cc1	0.33%	–
O=C(/C=C/c1ccco1)Nc1ccc(Oc2ccccc2)cc1	–	inactive
Cc1ccc2c(c1)CCCN2C(=O)c1cc(C)c(C)s1	5.01%	–
Cc1ccc(NC(=O)C(C)Sc2nc3nc(C)cc(C)n3n2)cc1 (stereo not given)	1.65%	–
Cc1cc(C)n(-c2ncc(-c3ccccc3)nn2)n1	–	inactive
C=CCOC(=O)CN1C(=O)c2ccccc2C1=O	–	inactive
O=C(NC1CCCCC1)c1sc(=S)n2c1[nH]c(=O)c1ccccc12	10.9%	–
Cc1ccc(-n2nnnc2SCn2nnc3ccccc3c2=O)cc1	1.35%	–
Cc1cccc(CCNC(=O)CCc2nc(-c3ccccc3F)no2)c1	3.38%	–
Cc1cc(C)nc(N(C#N)CN2C(=O)c3ccccc3S2(=O)=O)n1	4.05%	–

SMILES	inhibition	outcome
Nc1ccc(S(=O)(=O)c2cc(O)c3ccccc3c2O)cc1	3.67%	–
CCOC(=O)CS(=O)(=O)c1ccc2ccccc2c1	7.43%	–
CCc1cc(C=NC2CCCCC2)c(O)s1	18.2%	–
CN(C)NC(=S)NC1CCS(=O)(=O)C1 (stereo not given)	–	inactive
CCCOc1ccc2[nH]cc(C(=O)O)c(=O)c2c1	1.35%	–
Cc1ccc(Oc2ccc(/C=N/O)cn2)cc1	–	inactive
O=S(=O)(Nc1ccc2c(c1)nc1n2CCN(Cc2ccccc2)C1)c1ccc(Cl)cc1	13.6%	–
COCCCNc1nc2c(c(=O)n(C)c(=O)n2C)n1Cc1cccc(OC)c1	4.77%	–
CCCCc1c(C)nc2ccc(Br)cc2c1SCCC#N	–	inactive
COc1ccc(C)cc1Nc1c2c(nc3ccccc13)CCC2	–	inactive
COc1cc2ccccc2nn1	8.25%	–
CC(=O)Nc1nonc1NC(=O)CSC1=NCCS1	2.7%	–
CNC(=O)CN1C(=O)NC2(CCc3ccccc32)C1=O (stereo not given)	7.43%	–
O=C(CSc1nnc(CN2CCOCC2)n1-c1ccccc1)Nc1ccc(Cl)cc1	–	inactive
CC1(C)CC(=O)C2=C(C1)N(Cc1cccnc1)C(=O)C2(NC(=O)C1CC1)C(F)(F)F (stereo not given)	17.7%	–
Cc1cc(C)cc(N(CCC#N)C(=O)CSc2nc3nc(C)cc(C)n3n2)c1	–	inactive
Cc1c(C(=O)Nc2cccc([N+](=O)[O-])c2)csc1-c1ccccc1	–	inactive
O=C(Nc1ccc(C(=O)N2CCOCC2)cc1)c1ccccc1[N+](=O)[O-]	–	inactive
O=C(C1CCN(S(=O)(=O)N2CCOCC2)CC1)N1CCN(Cc2ccc3c(c2)OCO3)CC1	2.03%	–
CN(CCO)CC(O)CN(c1ccccc1)c1ccccc1 (stereo not given)	–	inactive
CCOC(=O)c1c(Nc2ccccc2N)cc(C)nc1C	14.2%	–
COC(=O)c1c[nH]n2c(=O)c(Cc3ccc(F)cc3Cl)c(C)nc12	6.14%	–
